# Source: PubChem BioAssay (EPA / NIEHS)
# Where a structure was tested more than once in an assay, its records may differ in their call. The source made the active and inactive calls. The calls were made as follows: active = hit-call score of the fitted dose curve at least 0.9, where 1 is the maximum; inactive = score below 0.9.
# What was measured:
# [1] = ATG_GLI_CIS: Attagene CIS-FACTORIAL HepG2 Assay for human Zinc Finger Protein GLI1 (AID 2282945); conditions: HepG2, Attagene cis-factorial reporter mRNA, GLI element; actives raise or lower the signal
# In short: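 Transiently transfected HepG2 cells report endogenous transcription factor activity via cis-element-driven reporter units. After 24 h compound exposure, reporter mRNA was measured by RT-PCR with capillary electrophoresis; bidirectional fitting against DMSO baseline.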
# [2] = target: Bile acid receptor (Homo sapiens) (UniProt Q96RI1); test: ATG_IR1_CIS: Attagene CIS-FACTORIAL HepG2 Assay for human Nuclear Receptor Subfamily 1 Group H Member 4 (NR1H4), IR1 submotif (AID 2282946); conditions: IR1 reporter transcription, actives raise or lower the signal
# In short: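 HepG2 cells transiently transfected with multiple cis-promoter-driven reporter units to measure endogenous transcription factor activity; 24 h exposure. Reporter mRNA read by RT-PCR, FAM labelling, HpaI digestion and capillary electrophoresis. Bidirectional fit versus DMSO.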
# [3] = ATG_GRE_CIS: Attagene CIS-FACTORIAL HepG2 Assay for human Glucocorticoid Response Elements (GRE) (AID 2282947); conditions: HepG2 GRE cis-reporter, Attagene multiplex mRNA; actives raise or lower the signal
# In short: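 Transiently transfected HepG2 cells carrying GRE cis-reporter units (endogenous TF activity) dosed 24 h; reporter mRNA quantified by RT-PCR, 6-FAM labelling, HpaI digestion and capillary electrophoresis. Bidirectional fit versus DMSO baseline.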
# [4] = ATG_ISRE_CIS: Attagene CIS-FACTORIAL HepG2 Assay for human Interferon Regulatory Factor 1 (IRF1) binding to an Interferon-Stimulated Response Element (ISRE) (AID 2282948); conditions: HepG2 ISRE cis-reporter (Attagene), mRNA transcription readout; actives raise or lower the signal
# In short: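 Cell-based cis-reporter assay; HepG2; 24 h exposure; reporter mRNA by RT-PCR plus capillary electrophoresis fluorescence; activity in either direction scored relative to DMSO.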
# [5] = ATG_M_06_CIS: Attagene CIS-FACTORIAL HepG2 Assay for M06 Transcription Factor (Internal Marker) (AID 2282950); conditions: HepG2 Attagene CIS-FACTORIAL M06 internal marker reporter; actives raise or lower the signal
# In short: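 Fluorescence-labelled RT-PCR products from cis-promoter reporter units, cut with HpaI and resolved by capillary electrophoresis, give the signal. Cells are human HepG2, dosed for 24 h. Serves as background control, fitted relative to DMSO.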
# [6] = target: Hypoxia-inducible factor 1-alpha (Homo sapiens) (UniProt Q16665); test: ATG_HIF1a_CIS: Attagene CIS-FACTORIAL HepG2 Assay for human Hypoxia Inducible Factor 1 (HIF1A) (AID 2282951); conditions: HepG2 Attagene cis-factorial HIF1a reporter transcription; actives raise or lower the signal
# In short: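 In this multiplexed cell assay, HepG2 cells bearing transfected cis reporters are dosed for 24 h and reporter mRNA is read by RT-PCR plus capillary electrophoresis; signal increases and decreases are both scored against DMSO.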
# [7] = target: Hepatocyte nuclear factor 6 (Homo sapiens) (UniProt Q9UBC0); test: ATG_HNF6_CIS: Attagene CIS-FACTORIAL HepG2 Assay for human Hepatocyte Nuclear Factor 6 (HNF6) (AID 2282952); conditions: HepG2 Attagene cis-factorial HNF6 reporter transcription; actives raise or lower the signal
# In short: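 Cells are HepG2 carrying transiently transfected cis-promoter reporter units. Treatment lasts 24 h, after which reporter transcripts are reverse-transcribed, amplified, FAM-labelled and sized by capillary electrophoresis. DMSO serves as baseline.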
# [8] = target: Heat shock factor protein 1 (Homo sapiens) (UniProt Q00613); test: ATG_HSE_CIS: Attagene CIS-FACTORIAL HepG2 Assay for human Heat Shock Transcription Factor 1 (HSE) (AID 2282953); conditions: HepG2 HSE cis-reporter, Attagene RNA transcription; actives raise or lower the signal
# In short: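 After a 24 h incubation with test chemical, transfected HepG2 cells were harvested for RNA; reporter transcripts were measured by RT-PCR and capillary electrophoresis. Values reflect gain or loss of signal relative to DMSO.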
# [9] = ATG_MRE_CIS: Attagene CIS-FACTORIAL HepG2 Assay for human Metal Responsive Element (MRE) (AID 2282954); conditions: HepG2 MRE cis-reporter transcription, Attagene multiplex; actives raise or lower the signal
# In short: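 HepG2 cells transiently transfected with cis-element-driven reporter units; mRNA measured 24 h after dosing. Reporter transcripts quantified by RT-PCR, FAM labelling, HpaI digestion and capillary electrophoresis; bidirectional fit versus DMSO.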
# [10] = target: Paired box protein Pax-6 (Homo sapiens) (UniProt P26367); test: ATG_Pax6_CIS: Attagene CIS-FACTORIAL HepG2 Assay for human Paired Box 6 (PAX6) (AID 2282956); conditions: HepG2 CIS-FACTORIAL PAX6 reporter transcription, RNA readout; actives raise or lower the signal
# In short: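 Multiplexed cis-reporter HepG2 system; 24 h treatment; reporter mRNA read by RT-PCR/CE fluorescence; bidirectional fit vs DMSO.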
# [11] = ATG_PPRE_CIS: Attagene CIS-FACTORIAL HepG2 Assay for human Peroxisome Proliferator-activated Response Element (PPRE) (AID 2282958); conditions: HepG2 PPRE cis-element reporter, Attagene transcription factor profiling; actives raise or lower the signal
# In short: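 Multiplexed reporter transcription units under cis-regulatory promoters were transfected into HepG2 cells to capture endogenous factor activity. A 24 h incubation preceded RNA isolation and fluorescent RT-PCR fragment analysis.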
# [12] = ATG_RORE_CIS: Attagene CIS-FACTORIAL HepG2 Assay for human RAR-related Orphan Receptor Element (RORE) (AID 2282959); conditions: HepG2 Attagene cis-factorial RORE reporter, mRNA; actives raise or lower the signal
# In short: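 Fluorescence intensity of reporter-specific cDNA fragments, separated by capillary electrophoresis, gives the signal. Source: HepG2 liver cells transiently transfected with cis-element reporters and exposed 24 h; DMSO-normalized bidirectional fit.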
# [13] = ATG_Sox_CIS: Attagene CIS-FACTORIAL HepG2 Assay for human SRY-box transcription factor (SOX) (AID 2282960); conditions: HepG2 Attagene cis-factorial SOX reporter, mRNA; actives raise or lower the signal
# In short: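 After 24 h of chemical treatment, transfected HepG2 reporter cells are lysed for total RNA. Transcript levels come from RT-PCR with labelled primer extension and capillary electrophoresis, analysed bidirectionally versus DMSO.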
# [14] = target: Transcription factor Sp1 (Homo sapiens) (UniProt P08047); test: ATG_Sp1_CIS: Attagene CIS-FACTORIAL HepG2 Assay for human Specificity Protein 1 (Sp1) (AID 2282961); conditions: HepG2 Sp1 cis-reporter transcription, actives raise or lower the signal
# In short: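 Sp1-driven reporter mRNA, read as capillary electrophoresis fluorescence after RT-PCR, in transiently transfected HepG2 cells dosed for 24 h; signal change in either direction relative to DMSO.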
# [15] = ATG_SREBP_CIS: Attagene CIS-FACTORIAL HepG2 Assay for human Sterol Regulatory Element Binding (SREBP) (AID 2282962); conditions: HepG2 Attagene cis-factorial SREBP reporter, mRNA; actives raise or lower the signal
# In short: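 mRNA induction of transfected cis-promoter reporters in HepG2 cells, 24 h post-dose. Detection: RT-PCR with 6-FAM-labelled products, HpaI digest, capillary electrophoresis. DMSO served as negative control and baseline.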
# [16] = target: Signal transducer and activator of transcription 3 (Homo sapiens) (UniProt P40763); test: ATG_STAT3_CIS: Attagene CIS-FACTORIAL HepG2 Assay for human Signal Transducer and Activator of Transcription 3 (STAT3) (AID 2282963); conditions: HepG2, Attagene cis-factorial STAT3 reporter transcription; actives raise or lower the signal
# In short: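 HepG2 cells transiently transfected with multiple cis-element-driven reporter units report endogenous transcription factor activity. After 24 h compound exposure, reporter mRNA is measured by RT-PCR, 6-FAM labelling, HpaI digestion and capillary electrophoresis. Fitted bidirectionally versus DMSO.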
# [17] = ATG_TA_CIS: Attagene CIS-FACTORIAL HepG2 Assay for human TA Basal Promoter (AID 2282964); conditions: HepG2 Attagene CIS-factorial TA basal promoter reporter; actives raise or lower the signal
# In short: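 Multiplexed mRNA reporter assay, HepG2, 24 h. Reporter cDNA amplified, 6-FAM primer-extended, HpaI-cut, CE-sized; DMSO = negative control and baseline.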
# [18] = ATG_PBREM_CIS: Attagene CIS-FACTORIAL HepG2 Assay for human Phenobarbital-responsive Enhancer Module (PBREM) (AID 2282955); conditions: HepG2 PBREM cis-reporter, Attagene multiplexed transcription; actives raise or lower the signal
# In short: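 After a 24 h incubation with test chemical, transfected HepG2 cells yield total RNA; reporter-specific RT-PCR products are fluorescently labelled, HpaI-digested and resolved by capillary electrophoresis against ROX size standards.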
# [19] = ATG_PXRE_CIS: Attagene CIS-FACTORIAL HepG2 Assay for human Pregnane X Receptor Element (PXRE) (AID 2282957); conditions: HepG2 Attagene CIS-FACTORIAL PXRE reporter, mRNA; actives raise or lower the signal
# In short: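 Multiplexed cis-reporter assay in transiently transfected human HepG2 cells; 24 h chemical exposure. Reporter transcripts quantified by RT-PCR with fluorescent labeling and capillary electrophoresis.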
# [20] = ATG_M_32_CIS: Attagene CIS-FACTORIAL HepG2 Assay for M32 Transcription Factor (Internal Marker) (AID 2282949); conditions: HepG2 Attagene cis-factorial M32 reporter, mRNA; actives raise or lower the signal;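 also: background control marker of the multiplexed CIS panel rather than a real target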
# In short: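 HepG2 cells transiently transfected with multiplexed cis-regulated reporter units, dosed 24 h. Reporter mRNA quantified by RT-PCR, 6-FAM labelling, HpaI digestion and capillary electrophoresis; bidirectional fit vs DMSO.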
# Heat shock factor protein 1 (Homo sapiens), sequence (Q00613 whole entry, looked up): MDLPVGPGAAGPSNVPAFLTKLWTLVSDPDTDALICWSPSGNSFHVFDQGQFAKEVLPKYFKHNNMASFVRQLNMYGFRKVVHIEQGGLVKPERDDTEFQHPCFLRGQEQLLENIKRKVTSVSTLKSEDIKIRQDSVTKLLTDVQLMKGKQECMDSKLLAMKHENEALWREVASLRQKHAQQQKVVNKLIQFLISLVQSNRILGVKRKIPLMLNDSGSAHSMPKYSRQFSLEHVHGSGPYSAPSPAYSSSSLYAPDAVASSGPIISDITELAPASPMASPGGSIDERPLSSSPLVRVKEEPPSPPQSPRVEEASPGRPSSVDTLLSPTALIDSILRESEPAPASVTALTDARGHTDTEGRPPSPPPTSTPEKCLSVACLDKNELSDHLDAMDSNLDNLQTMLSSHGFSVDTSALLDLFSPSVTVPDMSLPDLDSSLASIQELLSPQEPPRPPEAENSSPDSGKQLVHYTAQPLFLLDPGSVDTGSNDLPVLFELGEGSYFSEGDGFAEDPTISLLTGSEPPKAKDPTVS
# Signal transducer and activator of transcription 3 (Homo sapiens), sequence (P40763 whole entry, looked up): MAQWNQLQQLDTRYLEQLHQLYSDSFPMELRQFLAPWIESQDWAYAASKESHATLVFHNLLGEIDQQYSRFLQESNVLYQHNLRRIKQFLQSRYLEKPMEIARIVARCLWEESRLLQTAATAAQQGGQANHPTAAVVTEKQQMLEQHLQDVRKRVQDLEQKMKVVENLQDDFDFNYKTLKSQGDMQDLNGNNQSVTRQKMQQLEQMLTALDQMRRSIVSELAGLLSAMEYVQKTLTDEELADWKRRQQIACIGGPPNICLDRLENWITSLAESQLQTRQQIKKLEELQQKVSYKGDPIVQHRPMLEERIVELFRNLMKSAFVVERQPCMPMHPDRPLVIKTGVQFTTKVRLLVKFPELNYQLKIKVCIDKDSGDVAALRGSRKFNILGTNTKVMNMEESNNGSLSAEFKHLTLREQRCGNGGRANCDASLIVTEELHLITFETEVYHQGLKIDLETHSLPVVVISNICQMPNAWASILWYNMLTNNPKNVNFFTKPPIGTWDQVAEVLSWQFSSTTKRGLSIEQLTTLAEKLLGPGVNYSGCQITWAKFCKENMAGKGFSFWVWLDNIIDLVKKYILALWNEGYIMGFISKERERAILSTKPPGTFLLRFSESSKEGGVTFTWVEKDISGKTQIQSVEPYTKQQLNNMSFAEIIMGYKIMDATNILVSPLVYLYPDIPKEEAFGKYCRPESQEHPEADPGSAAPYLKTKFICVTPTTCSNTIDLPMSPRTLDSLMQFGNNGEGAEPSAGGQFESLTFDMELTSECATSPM
# Hypoxia-inducible factor 1-alpha (Homo sapiens), sequence (Q16665 whole entry, looked up): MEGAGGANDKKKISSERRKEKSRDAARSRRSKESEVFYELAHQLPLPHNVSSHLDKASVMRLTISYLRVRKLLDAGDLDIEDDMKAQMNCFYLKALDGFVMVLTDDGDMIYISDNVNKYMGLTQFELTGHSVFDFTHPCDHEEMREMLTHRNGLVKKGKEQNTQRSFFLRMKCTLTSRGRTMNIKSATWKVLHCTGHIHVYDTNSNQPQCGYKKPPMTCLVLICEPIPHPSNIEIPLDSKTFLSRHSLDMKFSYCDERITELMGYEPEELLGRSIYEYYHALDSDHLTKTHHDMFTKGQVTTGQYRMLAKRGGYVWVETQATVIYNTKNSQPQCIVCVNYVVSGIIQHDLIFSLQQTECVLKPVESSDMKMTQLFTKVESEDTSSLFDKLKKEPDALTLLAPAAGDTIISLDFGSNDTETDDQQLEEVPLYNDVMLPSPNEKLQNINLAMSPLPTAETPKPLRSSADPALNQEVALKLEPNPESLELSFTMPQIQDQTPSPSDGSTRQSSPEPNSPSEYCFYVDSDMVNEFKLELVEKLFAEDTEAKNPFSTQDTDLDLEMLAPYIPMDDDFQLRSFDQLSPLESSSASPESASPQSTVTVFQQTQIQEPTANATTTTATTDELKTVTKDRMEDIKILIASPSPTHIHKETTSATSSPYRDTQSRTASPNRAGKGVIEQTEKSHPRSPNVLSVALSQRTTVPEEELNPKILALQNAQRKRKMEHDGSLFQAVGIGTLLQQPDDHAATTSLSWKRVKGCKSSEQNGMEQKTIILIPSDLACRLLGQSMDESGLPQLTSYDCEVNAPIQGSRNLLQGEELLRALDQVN
# Hepatocyte nuclear factor 6 (Homo sapiens), sequence (Q9UBC0 whole entry, looked up): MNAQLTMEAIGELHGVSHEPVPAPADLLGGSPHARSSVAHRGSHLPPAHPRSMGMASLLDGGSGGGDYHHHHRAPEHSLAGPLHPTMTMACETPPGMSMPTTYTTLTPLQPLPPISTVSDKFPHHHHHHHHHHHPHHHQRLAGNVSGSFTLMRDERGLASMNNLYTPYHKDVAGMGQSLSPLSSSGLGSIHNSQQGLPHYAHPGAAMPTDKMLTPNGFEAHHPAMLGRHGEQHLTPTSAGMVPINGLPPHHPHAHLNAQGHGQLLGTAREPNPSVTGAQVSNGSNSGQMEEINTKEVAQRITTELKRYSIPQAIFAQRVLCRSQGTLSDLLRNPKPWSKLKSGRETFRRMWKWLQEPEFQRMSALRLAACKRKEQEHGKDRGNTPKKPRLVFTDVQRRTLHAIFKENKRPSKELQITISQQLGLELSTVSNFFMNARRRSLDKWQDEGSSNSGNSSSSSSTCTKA
# Paired box protein Pax-6 (Homo sapiens), sequence (P26367 whole entry, looked up): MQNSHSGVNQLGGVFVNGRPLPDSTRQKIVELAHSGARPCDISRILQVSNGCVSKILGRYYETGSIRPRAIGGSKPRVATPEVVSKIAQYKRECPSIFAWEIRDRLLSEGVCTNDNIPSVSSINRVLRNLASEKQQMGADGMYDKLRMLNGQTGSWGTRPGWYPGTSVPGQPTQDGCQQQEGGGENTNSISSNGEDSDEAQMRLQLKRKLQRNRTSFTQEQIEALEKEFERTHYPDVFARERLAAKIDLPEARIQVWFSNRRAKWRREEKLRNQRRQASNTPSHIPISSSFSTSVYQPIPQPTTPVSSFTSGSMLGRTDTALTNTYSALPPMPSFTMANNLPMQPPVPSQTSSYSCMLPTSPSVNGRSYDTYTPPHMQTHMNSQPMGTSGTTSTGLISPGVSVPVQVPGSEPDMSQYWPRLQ
# Bile acid receptor (Homo sapiens), sequence (Q96RI1 whole entry, looked up): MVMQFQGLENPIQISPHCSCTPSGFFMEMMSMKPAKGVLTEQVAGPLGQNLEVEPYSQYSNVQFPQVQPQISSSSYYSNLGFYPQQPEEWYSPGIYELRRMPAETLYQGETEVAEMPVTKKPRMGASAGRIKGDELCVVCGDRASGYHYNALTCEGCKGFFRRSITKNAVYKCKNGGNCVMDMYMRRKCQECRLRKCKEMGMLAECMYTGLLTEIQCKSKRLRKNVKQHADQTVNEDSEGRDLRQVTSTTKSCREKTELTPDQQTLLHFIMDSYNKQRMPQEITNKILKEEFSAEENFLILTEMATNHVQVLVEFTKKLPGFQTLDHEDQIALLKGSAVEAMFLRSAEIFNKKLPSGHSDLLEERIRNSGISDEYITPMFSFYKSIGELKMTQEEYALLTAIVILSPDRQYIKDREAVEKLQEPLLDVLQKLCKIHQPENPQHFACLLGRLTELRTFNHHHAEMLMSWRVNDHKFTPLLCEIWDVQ
# Transcription factor Sp1 (Homo sapiens), sequence (P08047 whole entry, looked up): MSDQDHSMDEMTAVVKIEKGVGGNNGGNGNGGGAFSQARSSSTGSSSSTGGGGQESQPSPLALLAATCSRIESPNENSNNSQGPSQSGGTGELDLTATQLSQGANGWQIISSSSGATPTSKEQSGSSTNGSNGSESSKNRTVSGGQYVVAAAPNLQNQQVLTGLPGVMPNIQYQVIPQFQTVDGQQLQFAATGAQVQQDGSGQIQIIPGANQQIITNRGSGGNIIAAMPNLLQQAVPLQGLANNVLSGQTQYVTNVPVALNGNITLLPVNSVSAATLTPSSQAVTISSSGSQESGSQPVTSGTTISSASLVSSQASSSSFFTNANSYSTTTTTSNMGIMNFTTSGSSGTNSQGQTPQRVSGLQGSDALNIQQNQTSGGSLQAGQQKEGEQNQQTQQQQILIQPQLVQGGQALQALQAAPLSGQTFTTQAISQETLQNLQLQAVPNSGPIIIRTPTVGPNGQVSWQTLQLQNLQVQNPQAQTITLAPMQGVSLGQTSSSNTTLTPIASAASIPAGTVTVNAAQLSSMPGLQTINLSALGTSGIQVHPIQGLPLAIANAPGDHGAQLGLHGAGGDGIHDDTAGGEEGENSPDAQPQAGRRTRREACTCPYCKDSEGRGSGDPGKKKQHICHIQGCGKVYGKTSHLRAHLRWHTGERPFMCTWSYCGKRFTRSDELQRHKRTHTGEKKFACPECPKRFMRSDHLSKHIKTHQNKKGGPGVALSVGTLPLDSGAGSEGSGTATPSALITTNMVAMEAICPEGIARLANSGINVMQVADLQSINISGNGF
smiles,measurement,setting,value
CC(CCl)OP(=O)(OC(C)CCl)OC(C)CCl (stereo not drawn),outcome,[1],inactive
same,outcome,[2],inactive
same,outcome,[3],inactive
same,outcome,[4],inactive
same,outcome,[5],inactive
same,outcome,[6],inactive
same,outcome,[7],inactive
same,outcome,[8],inactive
same,outcome,[9],inactive
same,outcome,[10],inactive
same,outcome,[11],inactive
same,outcome,[12],inactive
same,outcome,[13],inactive
same,outcome,[14],inactive
same,outcome,[15],inactive
same,outcome,[16],inactive
same,outcome,[17],inactive
CCC(=O)OCCc1ccccc1,outcome,[1],inactive
same,outcome,[2],inactive
same,outcome,[3],inactive
same,outcome,[4],inactive
same,outcome,[5],inactive
same,outcome,[6],inactive
same,outcome,[7],inactive
same,outcome,[8],inactive
same,outcome,[9],inactive
same,outcome,[18],inactive
same,outcome,[10],inactive
same,outcome,[19],inactive
same,outcome,[11],inactive
same,outcome,[12],inactive
same,outcome,[13],inactive
same,outcome,[14],inactive
same,outcome,[15],inactive
same,outcome,[16],inactive
same,outcome,[17],inactive
O=S(=O)(OCC(F)F)C(F)(F)F,outcome,[1],inactive
same,outcome,[2],inactive
same,outcome,[3],inactive
same,outcome,[4],inactive
same,outcome,[5],inactive
same,outcome,[6],inactive
same,outcome,[7],inactive
same,outcome,[8],inactive
same,outcome,[9],inactive
same,outcome,[18],inactive
same,outcome,[10],inactive
same,outcome,[19],inactive
same,outcome,[11],inactive
same,outcome,[12],inactive
same,outcome,[13],inactive
same,outcome,[14],inactive
same,outcome,[15],inactive
same,outcome,[16],inactive
same,outcome,[17],inactive
C1COCCN1,outcome,[1],inactive
same,outcome,[4],inactive
same,outcome,[20],inactive
same,outcome,[5],inactive
same,outcome,[6],inactive
same,outcome,[7],inactive
same,outcome,[8],inactive
same,outcome,[9],inactive
same,outcome,[18],inactive
same,outcome,[10],inactive
same,outcome,[12],inactive
same,outcome,[13],inactive
same,outcome,[14],inactive
same,outcome,[15],inactive
same,outcome,[16],inactive
same,outcome,[17],inactive
Cc1cc(C)cc(O)c1,outcome,[1],inactive
same,outcome,[3],inactive
same,outcome,[4],inactive
same,outcome,[5],inactive
same,outcome,[6],inactive
same,outcome,[7],inactive
same,outcome,[8],inactive
same,outcome,[9],inactive
same,outcome,[10],inactive
same,AC50,[19],64.5 µM (active)
same,outcome,[19],inactive
same,outcome,[11],inactive
same,outcome,[12],inactive
same,outcome,[13],inactive
same,outcome,[14],inactive
same,outcome,[15],inactive
same,outcome,[16],inactive
same,outcome,[17],inactive
CC(C)c1ccccc1N,outcome,[1],inactive
same,outcome,[2],inactive
same,outcome,[3],inactive
same,outcome,[4],inactive
same,outcome,[5],inactive
same,outcome,[6],inactive
same,outcome,[7],inactive
same,outcome,[8],inactive
same,outcome,[9],inactive
same,outcome,[18],inactive
same,outcome,[10],inactive
same,AC50,[19],34.9 µM (active)
same,outcome,[11],inactive
same,outcome,[12],inactive
same,outcome,[13],inactive
same,outcome,[14],inactive
same,outcome,[15],inactive
same,outcome,[16],inactive
same,outcome,[17],inactive
